Results on 4 molecules are retold here after PubChem BioAssay (Tox21).

Records with an inconclusive call do not appear. Calls of active or inactive are those of the source. Unless noted, calls come from the whole dose curve; as a rule, active = well fitted curve in the direction sought with a large enough effect in the repeat runs; inconclusive = weak or mixed curves; inactive = no such curve, though single readings can be large; an effect the other way counts as inactive or inconclusive.

A short description of test [1]: qHTS assay for small molecule agonists of the p53 signaling pathway (AID 651631; calls by dose curve; note: nearly all actives have a fitted effect of over 15% in size). The method in brief:
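p53RE-bla HCT-116 cells; compounds 16 h, 37 °C; LiveBLAzer B/G FRET substrate 2 h RT; fluorescence intensity read-out, qHTS format.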
A general note: In qHTS, concentration-response curves come from the screen itself.

Test [2] is described as follows: qHTS assay for small molecules that induce genotoxicity in human embryonic kidney cells expressing luciferase-tagged ATAD5 (AID 651632). Note: nearly all actives have a fitted effect of over 15% in size. Note: potency is the fitted concentration of half-maximal effect. The method in brief: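 Test compounds were delivered by pin tool onto HEK293T reporter cells (2,000/well) expressing ATAD5 fused to luciferase. After 16 hr at 37C, 5% CO2, Amplite was added for 30 min at room temperature and luminescence was measured.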

Test [3] in a line: qHTS assay for small molecule agonists of the p53 signaling pathway - cell viability (AID 651633; calls by dose curve;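 note: p53RE-bla HCT reporter cells with a stable beta-lactamase p53 reporter; series mostly up to about 83 µM; nearly all actives have a fitted effect of over 30% in size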). The method in brief:
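p53RE-bla cells were treated with compound for 16 hours at 37 C. Cytotoxicity was then measured as CellTiter-Glo luminescence after 30 min at room temperature.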

The nature of test [4]: qHTS assay for small molecules that induce genotoxicity in human embryonic kidney cells expressing luciferase-tagged ATAD5 - cell viability (AID 651634; calls by dose curve; note: nearly all actives have a fitted effect of over 25% in size). The method in brief:
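Quantitative high-throughput format. HEK293T cells expressing ATAD5 fused to luciferase were plated at 2,000 cells/well and treated 15.5 hr with compound versus DMSO. Viability was determined by fluorescent live-cell protease substrate, 30 min at 37C.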

The nature of test [5]: qHTS assay for small molecule disruptors of the mitochondrial membrane potential - cell viability (AID 720634; calls by dose curve;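 note: human HepG2 liver cancer cells; series mostly up to about 83 µM; nearly all actives have a fitted effect of over 20% in size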). The method in brief:
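Same-well counter-screen: following the MMP dye addition, CellTiter-Glo was added to 1 hr compound-treated HepG2 cells and luminescence read after 30 min at room temperature.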

Test [6] can be described thus: qHTS assay to test for compound auto fluorescence at 590 nm (red) in HepG2 cells (AID 720674). In a few lines:
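HepG2 cells, 2,000 per well in MEM with 10% FBS, attached overnight at 37 C, then got 23 nL compound or DMSO. After 1 hr at 37 C, 5% CO2, red fluorescence was read at 540/590 nm against Rose Bengal sodium as reference.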

Test [7] in a line: qHTS assay to test for compound auto fluorescence at 535 nm (green) in HepG2 cells (AID 720675).
Test [8] is described as follows: qHTS assay to test for compound auto fluorescence at 590 nm (red) in HEK293 cells (AID 720679). In a few lines: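 Plates of HEK293 cells (10% dialyzed FBS) are treated with 23 nL compound or DMSO vehicle after a 4-5 hr attachment period, incubated overnight at 37C, and read for red fluorescence at 540/590nm.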
Test [9] can be described thus: qHTS assay to test for compound auto fluorescence at 535 nm (green) in HEK293 cells (AID 720680).
The nature of test [10]: qHTS assay to test for compound auto fluorescence at 460 nm (blue) in HEK293 cell free culture (AID 720681). In a few lines: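 Compounds were added to cell-free DMEM with 10% FBS and fluorescence read directly. The blue channel used 405 nm excitation and 460 nm emission, with triamterene as the reference fluorophore.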
Test [11] is described as follows: qHTS assay to test for compound auto fluorescence at 535 nm (green) in HEK293 cell free culture (AID 720682). In a few lines: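 Cell-free medium (DMEM, 10% FBS) receives compound or DMSO by pintool. Plate read directly at Ex 485/Em 535 nm. Signal converted to fluorescein equivalency.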
Test [12] can be described thus: qHTS assay to test for compound auto fluorescence at 590 nm (red) in HEK293 cell free culture (AID 720683). The method in brief: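 Cell-free wells of DMEM with 10% FBS received compound, and intrinsic fluorescence was read at excitation/emission 540/590 nm. Values expressed as equivalence to Rose Bengal sodium.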
Test [13] is described as follows: qHTS assay to test for compound auto fluorescence at 590 nm (red) in HepG2 cell free culture (AID 720684). The method in brief: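 Rose Bengal sodium served as the reference for red signal. Test compounds were dispensed into serum-containing MEM (10% FBS) without cells, and plates were read at 540/590 nm.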
The nature of test [14]: qHTS assay to test for compound auto fluorescence at 460 nm (blue) in HepG2 cell free culture (AID 720685). In a few lines: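 Cell-free plates of MEM plus 10% FBS received 23 nL compound or DMSO vehicle; blue-channel (405/460 nm) intensity scored against triamterene as reference fluorophore.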
A short description of test [15]: qHTS assay to test for compound auto fluorescence at 535 nm (green) in HepG2 cell free culture (AID 720686).
Test [16] is described as follows: qHTS assay to test for compound auto fluorescence at 460 nm (blue) in HepG2 cells (AID 720687). The method in brief: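 HepG2 cells in MEM with 10% FBS, attached overnight at 37 C, were exposed to compound or DMSO for 1 hr at 37 C, 5% CO2. Blue fluorescence was read at 405/460 nm, with triamterene as reference fluorophore.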
In test [17] the target is Glucocorticoid receptor (Homo sapiens) (UniProt P04150). The experiment in a line: qHTS assay to identify small molecule agonists of the glucocorticoid receptor (GR) signaling pathway (AID 720691; active = well fitted activation curve with a large enough effect in the signal ratio in the repeat runs, not every such curve was filed as active; the % refers to the signal ratio). The method in brief: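 A HeLa cervical cancer line expressing GR and a glucocorticoid response element-driven beta-lactamase gene is treated with compounds for 18 h; LiveBLAzer B/G FRET substrate is then applied and fluorescence read.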

For test [18] the target is unchanged. The experiment in a line: qHTS assay to identify small molecule antagonists of the glucocorticoid receptor (GR) signaling pathway (AID 720692; active = well fitted inhibition curve with a large enough effect in the signal ratio in the repeat runs, not every such curve was filed as active; the % refers to the signal ratio). The method in brief:
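GRE-bla HeLa line, dex-stimulated (5 nM final). Compound exposure 18 h, 37 C. Beta-lactamase FRET read after 2 h RT substrate.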

The nature of test [19]: qHTS assay to test for compound auto fluorescence at 460 nm (blue) in HEK293 cells (AID 720678). In a few lines:
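After cell attachment (4-5 hr, 37C), compounds were pinned onto HEK293 monolayers in 10% dialyzed FBS medium. The blue channel (405/460 nm) was read following overnight culture. Equivalency was calculated against triamterene.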

The nature of test [20]: qHTS assay for small molecule disruptors of the mitochondrial membrane potential (AID 720635). Note: potency is the fitted concentration of half-maximal effect. The method in brief:
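HepG2 cells exposed to compound 1 hr at 37C, then Mito-MPS dye 30 min. Ratio read of aggregate (540/590 nm) versus monomer (490/535 nm) fluorescence.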

Glucocorticoid receptor (Homo sapiens), sequence (P04150 whole entry, looked up): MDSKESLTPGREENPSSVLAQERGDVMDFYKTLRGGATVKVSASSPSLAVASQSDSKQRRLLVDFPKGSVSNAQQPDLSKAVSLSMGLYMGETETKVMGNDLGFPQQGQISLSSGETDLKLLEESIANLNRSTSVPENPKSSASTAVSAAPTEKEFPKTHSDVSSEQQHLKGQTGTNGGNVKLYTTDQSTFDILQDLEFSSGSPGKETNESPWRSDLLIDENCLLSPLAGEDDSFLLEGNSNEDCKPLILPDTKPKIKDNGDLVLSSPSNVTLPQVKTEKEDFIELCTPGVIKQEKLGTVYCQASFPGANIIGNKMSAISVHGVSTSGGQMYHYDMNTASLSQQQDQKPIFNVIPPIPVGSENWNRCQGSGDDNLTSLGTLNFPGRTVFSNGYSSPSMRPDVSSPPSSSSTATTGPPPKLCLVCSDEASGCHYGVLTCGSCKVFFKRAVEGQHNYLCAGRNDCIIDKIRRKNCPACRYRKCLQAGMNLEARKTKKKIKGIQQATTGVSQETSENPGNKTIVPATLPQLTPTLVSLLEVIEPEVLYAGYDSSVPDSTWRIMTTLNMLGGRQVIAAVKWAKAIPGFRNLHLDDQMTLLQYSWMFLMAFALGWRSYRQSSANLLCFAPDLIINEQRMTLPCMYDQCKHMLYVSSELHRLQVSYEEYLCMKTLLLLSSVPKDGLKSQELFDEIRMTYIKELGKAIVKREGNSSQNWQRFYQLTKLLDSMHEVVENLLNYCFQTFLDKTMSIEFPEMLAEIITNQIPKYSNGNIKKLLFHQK

On to `[O-][N+](=Nc1ccccc1)c1ccccc1`, for which the Potency result in test [1], in test [2], in test [3], in test [4], in test [5] and in test [10] was “inactive” in each case. Further, the Potency entry in test [14], in test [16], in test [17] and in test [18] was “inactive” each time. The outcome in test [6], in test [7], in [8], in test [9], in test [11] and in [12] was inactive. In addition, the result in [13] and in test [15] was inactive.

As for `CO`, the Potency result in [1], in test [3], in test [4], in [19], in [10] and in test [14] was “inactive” each time. Moreover, in [16], the Potency result was “inactive”. In addition, the call in [6], in [7], in test [8], in test [9], in test [11] and in test [12] was inactive. Further, the result in [13] and in test [15] was inactive.

In the case of `CCCCCCOC(=O)c1ccccc1O`, the Potency result in [1], in [2], in test [3], in [4], in [5] and in test [10] was “inactive” in each case. Moreover, the Potency result in [14], in [16], in test [17] and in [18] was “inactive” each time. For the same molecule, the call in [6], in [7], in [8], in test [9], in test [11] and in test [12] was inactive. The result in [13] and in test [15] was inactive.

With `COc1ccc(N=[N+]([O-])c2ccc(OC)cc2)cc1`, the Potency result in [1], in [3], in test [4], in test [19], in test [10] and in [14] was “inactive” in each case. Also, the Potency entry in [16] and in [17] was “inactive” each time. In addition, the Potency in [2] is 0.136 µM (active); in test [20] it was 27 µM (active). Also, the result in test [6], in [7], in test [8], in test [9], in [11] and in [12] was inactive. In addition, the molecule was classed as inactive in [13] and in [15].
